# Experimental data as given in PubChem BioAssay.
# “And” between values parts separate entries of the source, which are not always exact repeats. Identical values can stand only once. A structure can be active in one record and inactive in another. The source made the active and inactive calls. Unless noted, no rule for the calls is given here.
# How the values were obtained:
# [1] = polyglutamine-triggered caspase-3 activation inhibitors, cell-based (AID 1583); conditions: polyglutamine-induced caspase-3 activation, cell assay; stronger effect = higher value;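 tested at 10 µM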
# [2] = circadian clock period modulators, cell-based, LOPAC library, luminescence reporter (AID 2774); conditions: circadian reporter cells, at 7 µM, actives lie on both sides;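 also: values are relative to mean of DMSO wells on each plate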
# [3] = liver-stage malaria parasite growth inhibition, primary screen, cell-based, HepG2, luciferase luminescence, HepG2 viability (AID 624349; in the data active = parasite load remaining mostly below about 12%, no sharp cut-off; inactive = mostly above about 10%;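 also: 100% = mean of DMSO negative control wells on the same plate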); conditions: P. berghei liver stage in HepG2, luciferase luminescence, concentration not given here; parasite load remaining: stronger effect = lower value; viability: measured here: HepG2 viability without parasites
# [4] = Cy5 fluorescence quenching or enhancement artefacts, artefact control for HCV NS3 helicase inhibitor project, biochemical, LOPAC1280 (AID 687037); conditions: Cy5-DNA-NS3h complex fluorescence interference counterscreen
# [5] = stimulators of nuclear beta-catenin in C2C12, primary screen, imaging, WNT3A-conditioned medium, mouse C2C12, NPC library (AID 1117326; in the data active = nuclear beta-catenin stimulation mostly above about 4.2%, no sharp cut-off; inactive = mostly below about 10%); conditions: stronger effect = higher value
# [6] = stimulators of insulin release from INS-1E, primary screen, cell-based, 5 mM glucose, NPC library (AID 1117329;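 active = compound raises insulin release from rat beta cells at 5 mM glucose, no numeric limit stated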); conditions: rat INS-1E insulin secretion, at 10 µM, stronger effect = higher value
# [7] = growth inhibition of GSK3B-pretreated HCT116 cells – cell-based, CellTiter-Glo, 0.2 to 20 µM (AID 1117336;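 active = compounds lowering colon cancer cell viability after pretreatment blocking the GSK3B kinase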); conditions: HCT116 viability after GSK3B inhibitor, at 20 µM, stronger effect = higher value
# [8] = inhibition of endothelial tube formation, primary screen, imaging, VEGF stimulated, CD31 staining, tube area, NPC library (AID 1117340;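 active = compound that reduces growth-factor-driven endothelial tube area in a mixed cell culture, no cutoff stated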); conditions: VEGF-stimulated ADSC/ECFC co-culture, at 10 µM, stronger effect = higher value
# [9] = glucagon-like peptide 1 release enhancers, primary assay, NCI-H716 cell line, NPC library (AID 1117341;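 active = compound raises GLP1 secretion from the human gut endocrine cells, with no numeric limit stated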); conditions: NCI-H716 cells, at 10 µM, stronger effect = higher value
# [10] = HCT116 colon cancer cell growth inhibition, primary screen, CellTiter-Glo luminescence, NPC library (AID 1117342;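 active = compounds that lower survival of HCT116 colon cancer cells in the luminescence readout, no numeric limit stated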); conditions: at 20 µM (top of the series)
# [11] = CellTiter-Glo luminescent readout of SW480 viability loss, NPC library primary (AID 1117343;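 active = compounds that lower viability of the colon cancer cells in the luminescence readout, with no numeric limit stated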); conditions: CellTiter-Glo luminescence; at 20 µM (top of the series)
# [12] = decreased DLD-1 cellular survival, CellTiter-Glo luminescent readout, NPC compound collection, primary HTS (AID 1117346;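 active = compounds that lower survival of DLD-1 colon cancer cells in the luminescence readout, no cutoff given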); conditions: DLD-1 viability, CellTiter-Glo luminescence; at 20 µM (top of the series)
# [13] = target: 6-phosphogluconate dehydrogenase, decarboxylating (Homo sapiens) (UniProt P52209); experiment: 6PGD enzyme inhibitors, primary screen, biochemical, human, recombinant enzyme, NADPH absorbance (AID 1159550;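 active = at least 20% inhibition of 6-phosphogluconate dehydrogenase activity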); conditions: recombinant 6PGD, NADPH absorbance 341 nm; at 10 µM; stronger effect = higher value
# [14] = differential killing of epithelial or mesenchymal cells, primary screen, imaging, PC-3E GFP, TEM4-18 mCherry, co-culture (AID 1345086;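 active = compounds killing one labelled cell type while sparing the other, by normalised counts and ratio limits, not self-fluorescent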;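 as to all read-outs here: cells exposed to compound for 72 h before imaging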;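 as to red/green cell ratio (normalised): normalised mesenchymal count divided by normalised epithelial count so high means epithelial killing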); conditions: imaging cell counts, at 1 µM; for red/green cell ratio (normalised): actives lie on both sides
# [15] = tested on: Aerobactin synthetase IucA (Klebsiella pneumoniae hvKP1); experiment: Biochemical IucA enzyme inhibition primary screen of the Spectrum library (AID 1346200); conditions: malachite green pyrophosphate, A620, at 8 µM, stronger effect = lower value;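 also: 100% = wells without compound and 0% = wells lacking enzyme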
# [16] = sensitizers of A549 cells to miR-34 induction, primary screen, imaging, A549 dox-inducible miR-34, nuclei and caspase counts (AID 1347080;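 active = compounds whose cell count with miR-34 switched on is under 0.7 times the count with it off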); conditions: A549 miR-34 inducible, Hoechst nuclei count, 48 h
# [17] = survival rescue of mitochondrial mutant cells in low glucose, primary screen, MELAS cybrids, Rieske KO mouse fibroblasts, CellTiter-Glo (AID 1508586;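 active = mean z-score across replicates of 1.96 or higher in either the MELAS or the Rieske mutant cell line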;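 also: z relative to plate mean and SD of compound and empty wells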)
# [18] = target: NAD(+) hydrolase SARM1 (Homo sapiens) (UniProt Q6SZW1); experiment: SARM1 TIR NADase inhibitors, cell lysate, NAD-Glo luminescence (AID 1508614;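 active = compound whose remaining NAD level is above about 45 nM, limit read from the data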;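 also: higher remaining NAD means stronger inhibition of SARM1 NADase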); conditions: SAM-TIR HEK293T lysate NADase, at 1 µM, stronger effect = higher value
# [19] = target: Mitogen-activated protein kinase 7 (Homo sapiens) (UniProt Q13164); experiment: ERK5 transactivation activators in reporter cells, primary screen, cell-based, HTS (AID 1508626;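 active = luciferase signal above three times the same-plate solvent-only control wells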;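 also: luciferase driven by Gal4-ERK5 fusion binding five Gal4 sites before minimal TATA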); conditions: HeLa Gal4-ERK5 transactivation, 18 h, at 5 µM, stronger effect = higher value
# [20] = viability rescue of complex I mutant cybrids, primary screen, cell-based, galactose medium, ATP luminescence (AID 1645843;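 active = z-score of at least 1.8 in each of two replicates, scored against plate mean and spread of sample wells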;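 also: positive z means more ATP and so rescue of galactose-driven cybrid death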); conditions: complex I mutant cybrid cells, 72 h, stronger effect = higher value
# [21] = measured here: epithelial PC-3E GFP cell survival
# [22] = measured here: mesenchymal TEM4-18 mCherry cell survival
# [23] = measured here: relative caspase fold change +Dox/-Dox
# [24] = measured here: total cells with miR-34 induction, stronger effect = lower value
# [25] = measured here: total cells without miR-34 induction
# [26] = MELAS cybrid survival, CellTiter-Glo 48 h, stronger effect = higher value
# [27] = Rieske KO mouse fibroblast survival, CellTiter-Glo 72 h
# Mitogen-activated protein kinase 7 (Homo sapiens), sequence (Q13164 whole entry, looked up, the tested form may be a part): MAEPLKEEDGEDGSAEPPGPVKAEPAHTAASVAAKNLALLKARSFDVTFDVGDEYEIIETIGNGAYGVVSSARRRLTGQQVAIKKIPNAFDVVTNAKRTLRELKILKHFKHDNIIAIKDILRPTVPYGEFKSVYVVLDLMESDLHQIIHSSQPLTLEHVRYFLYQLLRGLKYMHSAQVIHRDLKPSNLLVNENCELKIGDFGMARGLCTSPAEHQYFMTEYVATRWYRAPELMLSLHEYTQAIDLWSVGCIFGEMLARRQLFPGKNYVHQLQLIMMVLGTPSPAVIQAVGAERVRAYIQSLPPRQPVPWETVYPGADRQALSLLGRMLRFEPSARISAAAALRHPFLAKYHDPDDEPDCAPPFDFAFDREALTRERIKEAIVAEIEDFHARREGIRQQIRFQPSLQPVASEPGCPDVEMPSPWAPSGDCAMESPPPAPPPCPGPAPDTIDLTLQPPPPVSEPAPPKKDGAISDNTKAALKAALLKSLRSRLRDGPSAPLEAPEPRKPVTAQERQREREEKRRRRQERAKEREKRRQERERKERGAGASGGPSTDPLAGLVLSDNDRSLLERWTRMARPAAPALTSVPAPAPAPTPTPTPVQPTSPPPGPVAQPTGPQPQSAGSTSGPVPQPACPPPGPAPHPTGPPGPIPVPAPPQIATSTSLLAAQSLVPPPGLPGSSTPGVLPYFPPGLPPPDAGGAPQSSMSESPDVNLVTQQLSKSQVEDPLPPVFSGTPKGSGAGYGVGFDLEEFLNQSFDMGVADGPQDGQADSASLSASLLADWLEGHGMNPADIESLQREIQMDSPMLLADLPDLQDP
# 6-phosphogluconate dehydrogenase, decarboxylating (Homo sapiens), sequence (P52209 whole entry, looked up): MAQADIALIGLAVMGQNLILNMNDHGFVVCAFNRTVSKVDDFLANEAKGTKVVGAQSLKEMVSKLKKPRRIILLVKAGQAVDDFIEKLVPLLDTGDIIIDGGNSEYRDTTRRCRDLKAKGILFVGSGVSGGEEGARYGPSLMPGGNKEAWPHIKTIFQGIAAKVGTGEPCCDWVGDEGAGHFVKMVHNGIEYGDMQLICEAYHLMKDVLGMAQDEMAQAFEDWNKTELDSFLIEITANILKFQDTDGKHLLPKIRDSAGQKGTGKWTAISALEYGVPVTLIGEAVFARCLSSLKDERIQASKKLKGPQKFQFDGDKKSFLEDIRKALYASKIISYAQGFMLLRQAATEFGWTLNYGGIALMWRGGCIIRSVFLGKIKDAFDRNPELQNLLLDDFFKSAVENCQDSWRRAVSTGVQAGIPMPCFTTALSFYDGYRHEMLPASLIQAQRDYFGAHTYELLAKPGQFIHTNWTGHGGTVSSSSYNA
# NAD(+) hydrolase SARM1 (Homo sapiens), sequence (Q6SZW1 whole entry, looked up, the tested form may be a part): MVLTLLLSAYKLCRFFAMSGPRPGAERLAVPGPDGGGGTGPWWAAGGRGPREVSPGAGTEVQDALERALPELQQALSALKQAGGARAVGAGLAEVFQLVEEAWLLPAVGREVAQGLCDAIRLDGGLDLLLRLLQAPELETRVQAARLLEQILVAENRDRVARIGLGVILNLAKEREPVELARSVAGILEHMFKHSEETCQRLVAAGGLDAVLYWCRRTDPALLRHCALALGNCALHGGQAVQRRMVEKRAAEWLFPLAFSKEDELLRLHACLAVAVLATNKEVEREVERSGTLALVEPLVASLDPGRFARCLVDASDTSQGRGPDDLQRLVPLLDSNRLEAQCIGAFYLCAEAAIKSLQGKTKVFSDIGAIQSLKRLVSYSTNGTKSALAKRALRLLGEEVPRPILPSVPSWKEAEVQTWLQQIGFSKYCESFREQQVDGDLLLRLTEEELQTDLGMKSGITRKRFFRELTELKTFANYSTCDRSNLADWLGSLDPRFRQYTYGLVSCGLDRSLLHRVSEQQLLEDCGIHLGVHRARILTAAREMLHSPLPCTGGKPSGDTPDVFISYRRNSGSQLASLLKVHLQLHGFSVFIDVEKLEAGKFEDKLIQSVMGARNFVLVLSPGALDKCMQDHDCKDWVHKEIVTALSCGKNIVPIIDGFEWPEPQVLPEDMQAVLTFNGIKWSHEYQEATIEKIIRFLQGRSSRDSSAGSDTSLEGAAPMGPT
compound,measurement,setting,value
CC(CCc1ccccc1)NC(C)C(O)c1ccc(O)cc1 (stereo not given),inhibition,[1],5.61%
same,period change,[2],0.06 h (inactive)
same,parasite load remaining,[3],75.2% (inactive) and 69.3% (inactive)
same,viability,[3],72.4% and 90.8%
same,fluorescence ratio (interference),[4],0.9 (inactive)
same,nuclear beta-catenin stimulation,[5]; at 10 µM,-0.2% (inactive)
same,nuclear beta-catenin stimulation,"[5]; stimulation, at 2 µM",-0.9%
same,insulin secretion stimulation,[6],43.4% (active)
same,viability decrease,[7],-3.7% (inactive)
same,tube area decrease,[8],16.8% (inactive)
same,GLP1 secretion stimulation,[9],-0.5% (inactive)
same,inhibition of viability,[10],16.9% (inactive)
same,viability decrease (inhibition),[11],24.3% (inactive)
same,viability decrease (inhibition),[12],-7.8% (inactive)
same,inhibition,[13],14.2% (inactive)
same,red/green cell ratio (normalised),[14],1.03 (inactive)
same,normalised cell number,[14]; [21],1.2
same,normalised cell number,[14]; [22],1.24
same,activity remaining,[15],82.9% (inactive)
same,fold change,[16]; stronger effect = lower value,1.06 (inactive) and 0.798 (inactive)
same,fold change,[16]; [23],0.901 and 0.92
same,cell count,[16]; [24],10600 and 10000
same,cell count,[16]; [25],10000 and 12600
same,z-score,[17]; [26],0.615 (inactive)
same,z-score,[17]; [27],-0.62
same,remaining NAD,[18],10 nM (inactive)
same,luciferase signal,[19],40 AU (inactive)
same,z-score,[20],-0.555 (inactive)
CC(C)(C)NC[C@H](O)c1ccc(O)cc1Cl,nuclear beta-catenin stimulation,[5]; at 10 µM,0.3% (inactive)
same,nuclear beta-catenin stimulation,"[5]; stimulation, at 2 µM",-0.2%
same,insulin secretion stimulation,[6],7.2% (inactive)
same,viability decrease,[7],13.2% (inactive)
same,tube area decrease,[8],-4.4% (inactive)
same,GLP1 secretion stimulation,[9],5.5% (inactive)
same,inhibition of viability,[10],35.7% (inactive)
same,viability decrease (inhibition),[11],37.1% (inactive)
same,viability decrease (inhibition),[12],8.8% (inactive)
COc1ccc(C(CN(C)C)C2(O)CCCCC2)cc1 (stereo not given),fluorescence ratio (interference),[4],1.1 (inactive)
same,nuclear beta-catenin stimulation,[5]; at 10 µM,3.1% (inactive)
same,nuclear beta-catenin stimulation,"[5]; stimulation, at 2 µM",1.4%
same,insulin secretion stimulation,[6],2.1% (inactive)
same,viability decrease,[7],-40% (inactive)
same,tube area decrease,[8],1.5% (inactive)
same,GLP1 secretion stimulation,[9],4.1% (inactive)
same,inhibition of viability,[10],-3.77% (inactive)
same,viability decrease (inhibition),[11],-4% (inactive)
same,viability decrease (inhibition),[12],-3.8% (inactive)
same,inhibition,[13],-0.228% (inactive)
same,red/green cell ratio (normalised),"[14]; counts scaled to control wells, 1 = unselective",1.25 (inactive)
same,normalised cell number,[14]; [21],1.01
same,normalised cell number,[14]; [22],1.26
same,activity remaining,[15],123% (inactive)
same,z-score,[17]; [26],2.81 (active) and 0.624 (inactive) and -0.216 (inactive)
same,z-score,[17]; [27],-2.19 and 0.0731 and -0.394
same,remaining NAD,[18],10 nM (inactive)
same,luciferase signal,[19],48 AU (inactive)
same,z-score,[20],-0.07 (inactive) and 0.705 (inactive) and 0.625 (inactive)
O=c1[nH]oc2c1CCNC2,inhibition,[1],9.73%
same,period change,[2],0.075 h (inactive)
same,parasite load remaining,[3],119% (inactive)
same,viability,[3],90%
same,fluorescence ratio (interference),[4],1 (inactive)
same,nuclear beta-catenin stimulation,[5]; at 10 µM,0.9% (inactive)
same,nuclear beta-catenin stimulation,"[5]; stimulation, at 2 µM",-0.2%
same,insulin secretion stimulation,[6],1.95% (inactive)
same,viability decrease,[7],23.2% (inactive)
same,tube area decrease,[8],2% (inactive)
same,GLP1 secretion stimulation,[9],0.6% (inactive)
same,inhibition of viability,[10],7% (inactive)
same,viability decrease (inhibition),[11],-16.8% (inactive)
same,viability decrease (inhibition),[12],2.4% (inactive)
same,inhibition,[13],-2.26% (inactive)
same,red/green cell ratio (normalised),[14],1.27 (inactive)
same,normalised cell number,[14]; [21],0.86
same,normalised cell number,[14]; [22],1.1
same,activity remaining,[15],105% (inactive)
same,fold change,[16]; stronger effect = lower value,0.986 (inactive) and 0.895 (inactive) and 0.961 (inactive)
same,fold change,[16]; [23],0.885 and 0.751 and 0.995
same,cell count,[16]; [24],10200 and 8820 and 8460
same,cell count,[16]; [25],10400 and 9850 and 8810
same,z-score,[17]; [26],0.562 (inactive)
same,z-score,[17]; [27],-0.393
same,remaining NAD,[18],10 nM (inactive)
same,luciferase signal,[19],104 AU (inactive)
same,z-score,[20],0.375 (inactive) and 2.83 (active)
